# Source: PubChem BioAssay (NCI)
# Compounds without any hit were thinned out: in the full panel of roughly 83,000, 20% have a hit.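 A percent growth of 40 corresponds to 60% growth inhibition; 0 means no net growth; -100 means all cells died. Active threshold: below 10.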 A number with no mark means an inactive call. Calls of active or inactive are those of the source.
# Tested on: HCT-15 colon
# Assay: NCI-60 one-dose screen, 48 h (100 = growth as untreated, 0 = no growth, -100 = all killed)
# Settings: 10 µM unless noted
# Protocol: Growth inhibition of the HCT-15 human tumor cell line is measured as a screen for anti-cancer activity. Cells are grown in 96 well plates and exposed to the test compound for 48 hours. Compounds are tested at a single concentration, which is 10^-5 M for most compounds. The reported endpoint is percent growth (GI% or GIPRCNT), where numbers from 0 - 100% represent growth inhibition, and numbers from -100% - 0 represent cell death. For example, a value of 40 represents 60% growth inhibition. A value of 0 means no net growth occurred over the course of the experiment. A value of -40 indicates 40% of cells at the beginning of the experiment died by the end of the experiment. A value of -100 means all cells are dead at the end of the experiment.
# NCI-60 Human Tumor Cell Lines Screen was performed using the standard one-dose NCI protocol, which is described in more detail at https://dtp.cancer.gov/discovery_development/nci-60/default.htm.
# Compounds with GIPRCNT values below 10 were considered active. Activity score was based on GIPRCNT using the following formula: […]
# Score is 0 for GIPRCNT values of 100 or above, 50 for GIPRCNT values of 0, and 100 for GIPRCNT values of -100.
row,Compound,growth
1,CCOc1ccccc1NC(=O)CCC(=O)OC,105%
2,O=C1C=CC2(O)OC(c3ccccc3)CC(=O)C2=C1O (stereo not given),64.9%
3,CCN(CC)c1ccc(/C=N/NC(=O)c2ccccc2Nc2ccnc(C(F)(F)F)c2)c(O)c1,32.6%
4,CN1C(=O)N(C)C2C1NN=c1s/c(=C\c3ccccc3F)c(=O)n12 (stereo not given),13.3%
5,N/C(=N\c1nc2ccccc2s1)NC(=O)Nc1ccccc1,23.4%
6,COc1ccc(-c2nc3cc(C(=O)NC4CCCCC4)ccc3n2C2CCCCC2)cc1,21.5%
7,COc1cc(C)cc(-c2c(-c3cc(N4CC(O)C4)nc(-c4cccnc4)n3)cnn2C)c1,77.4%
8,Cn1cc(-c2nc(-c3c[nH]c4c(Cl)nccc34)cs2)c2ccccc21,98.6%
9,O=C(CNc1ncco1)Nc1ccc(S(=O)(=O)c2ccc(NC(=O)CNc3ncco3)cc2)cc1,-49.6% (active)
10,Oc1c(Cl)cc(Cl)c2ccc(CN3CCNCC3)nc12,19.5%
11,C1=C2CCCC3=Cc4ccccc4OC23Oc2ccccc21,20.1%
12,CCN1CCN(CCOc2ccc(CNc3ccc4nc(CCC5CCCCC5)[nH]c4c3)cc2)CC1,-17.7% (active)
13,COc1ccc(NC(=O)CSc2oc(-c3ccccc3)nc2S(=O)(=O)c2ccc(Cl)cc2)c(OC)c1,73.7%
14,N=C(N)c1ccc(-c2ccc(-c3ccc(Cl)cc3Cl)s2)nc1,-15.2% (active)
15,O=c1ccc2c(ccc3ncccc32)o1,108%
16,CC1=C(C(=O)OCc2ccccc2)C(c2ccc3c(c2)OCO3)n2c(nc3ccccc32)N1 (stereo not given),30.4%
17,CC1=C([Se]CC(OC(=O)[C@@H](CO)NC(=O)OC(C)(C)C)C(=O)NCCCCCC(=O)OCc2ccccc2)C(=O)c2ccccc2C1=O (stereo not given in full),-45.8% (active)
18,Nc1cc(-c2ccc(Cl)cc2)nn1-c1nc(-c2ccc(Br)cc2)cs1,98.3%
19,CCCn1cnc2c(c1=N)C(c1ccc(Cl)cc1)c1sc3c(F)cccc3c1O2 (stereo not given),40.9%
20,COc1ccc(/C=N\NC(=O)c2ccc3nc(-c4ccc(Cl)cc4)[nH]c3c2)cc1,57.5%

row,Compound,growth
1,O=S(=O)(c1ccc(NCSc2nc3ccccc3s2)cc1)c1ccc(NCSc2nc3ccccc3s2)cc1,106%
2,Cc1nn(-c2ccccc2)c(Oc2ccccc2)c1/C=N/NC(=O)Cn1c(=O)sc2ccccc21,56.7%
3,c1ccc2cc(Cn3cc[n+](Cc4ccc5ccccc5c4)c3)ccc2c1,91.2%
4,COC12C=C/C(=C(/C(=O)OCc3ccccn3)C(=O)CCCCCCCCC3(OC)C=C/C(=C(/C(=O)OCc4ccccn4)C(=O)CCCCCCCC1)O3)O2,-37.5% (active)
5,CSc1nn2c(-c3cc4cc(Br)ccc4oc3=O)ccnc2c1C#N,102%
6,CN1CCN(Cc2ccc(NC(=O)c3cncc(C#Cc4cnc(N)c5ccc(C#N)cc45)c3)cc2C(F)(F)F)CC1,-82.4% (active)
7,COc1cc(-c2c(-c3ccccc3)c[nH]c2C(=O)NCCCO)c(OC)c2c1OCO2,107%
8,CN1CCN(Cc2ccc(NC(=O)c3cncc(C#Cc4c(N)ncc5ccccc45)c3)cc2C(F)(F)F)CC1,-71.7% (active)
9,CO[C@]12C=C/C(=C(/C(=O)OCc3cccnc3)C(=O)CCCCCCCC[C@]3(OC)C=C/C(=C(/C(=O)OCc4cccnc4)C(=O)CCCCCCCC1)O3)O2,-78.5% (active)
10,O=C(/C=C/c1ccc(Cl)cc1)c1ccc(-n2cc(CN3CCN(c4cc5c(cc4F)c(=O)c(C(=O)O)cn5C4CC4)CC3)nn2)cc1,95.8%
11,COC(=O)CCc1c(/C=C2\N=C(c3ccc[nH]3)C=C2OC)[nH]c(C)c1C(=O)OCc1ccccc1,-1.22% (active)
12,CO[C@H]1CC(c2ccc[nH]2)=N[C@]12O[C@@H](C)C[C@@H]1CCCCCCCc3ccc([nH]3)[C@H]12,10.4%
13,CN(C)C(=S)NN=C(c1ccccn1)c1ccccn1,37.3%
14,O=C(/C=C/C12c3ccccc3C(c3ccccc31)C1C(=O)NC(=O)C12)c1cccs1 (stereo not given),26.3%
15,CCC(=C(c1ccc(OCCN(CC)CC)cc1)c1ccc(OCCN(CC)CC)cc1)c1ccc(Cl)cc1,-81% (active)
16,C#C[C@]1(O)CC[C@H]2[C@@H]3CC=C4c5sc(-c6ccccc6)nc5CC[C@]4(C)[C@H]3CC[C@@]21C,52.3%
17,Cc1ccc(Nc2oc(-c3ccccc3)nc2[P+](c2ccccc2)(c2ccccc2)c2ccccc2)cc1,-34.4% (active)
18,Cc1ccccc1NC(=O)Cn1cc(CN2CCN(c3ccnc4cc(Cl)ccc34)CC2)nn1,98.5%
19,O=C(Nc1cccc(Cl)c1)Oc1c(Cl)c(Cl)c(Cl)c(Cl)c1Cl,100%
20,Cc1ccc(Nc2nc(N)nc(N)c2N=O)cc1Cl,70.6%
